Experimental findings from PubChem BioAssay are described below.

The target of experiment [1] is Albumin (Bos taurus) (UniProt P02769). As to the kind of experiment: bovine serum albumin binders on microarray, profiling panel, artefact control for SMM control protein annotation, biochemical, small-molecule microarray, Alexa647 label, 635/667 nm fluorescence (AID 1118).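 Also: score merges 667 nm emission intensity and signal-to-noise per printed compound spot.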 The note with it: BSA-A647 binding, fluorescence 635 nm, higher = more signal.
Experiment [2] in a line: small-molecule microarray binders of probe aXIP, primary screen, biochemical, NeuroSMM set, 635/667 nm fluorescence (AID 1119).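 Also: probe is the protein aXip251-270 applied at 1 µg/mL to compound-printed slides; binding of probe to printed compounds measured as 667 nm fluorescence plus signal to noise.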 As to conditions: higher = more signal, called active from +8 up or from −8 down.
Experiment [3] can be described thus: small-molecule binders of probe aNOTCH3, primary screen, biochemical, small-molecule microarray, 635/667 nm fluorescence (AID 1120).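 Also: probe is a biotin-tagged antibody raised against NOTCH3 rather than NOTCH3 protein; score merges spot fluorescence near 667 nm with spot signal to noise.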 As to conditions: higher = more signal.
Experiment [4] is described as follows: small-molecule binders of probe aNOTCH2, primary screen, biochemical, small-molecule microarray, 635/667 nm fluorescence (AID 1121).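 Also: score merges feature fluorescence read at 667 nm with its signal to noise.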 The note with it: higher = more signal.
For experiment [5], the target named is Carbonic anhydrase 2 (Homo sapiens) (UniProt P00918). Put plainly: CAII small-molecule binders, profiling panel, biochemical, small-molecule microarray, Alexa647-labelled CAII (AID 1122). The note with it: CAII-A647 binding fluorescence, higher = more signal.
A short description of experiment [6]: COS7 lysate on small-molecule microarray, probe aHis, 635 nm (AID 1123).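 Also: z-score combines 667nm fluorescence intensity with signal-to-noise per printed compound spot.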 As to conditions: COS7 cell lysate, fluorescence, higher = more signal.
Experiment [7] is described as follows: compound binding in COS7 lysate, probe aLAP1, primary screen, cell lysate, small-molecule microarray (AID 1124).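 Also: lysate comes from COS7 cells expressing LAP1 and is applied at 0.3 µg/mL; score merges spot fluorescence near 667 nm with signal-to-noise over triplicate slides.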 The note with it: probe aLAP1, fluorescence, higher = more signal.
Experiment [8] relates to Sam68 (KHDRBS1). As to the kind of experiment: Sam68 small-molecule binders, primary screen, biochemical, small-molecule microarray, 635 nm fluorescence (AID 1125).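 Also: score merges 667 nm channel intensity with signal to noise over triplicate slides.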 The note with it: small-molecule microarray binding, higher = more signal.
Experiment [9] concerns Chordin-like protein 2 (CHRDL2). As to the kind of experiment: CHRDL2 small-molecule binders, primary screen, biochemical, small-molecule microarray, 635 nm fluorescence (AID 1126).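 Also: printed compound slides probed with Chrdl2 protein at 4 µg/mL for 1 h at 4 C; score merges 667 nm emission intensity with signal to noise over three replicate slides.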 The note with it: small-molecule microarray binding, fluorescence 635 nm; higher = more signal.
The target in experiment [10] is Concanavalin-A (Canavalia ensiformis) (UniProt P02866). Put plainly: ConA small-molecule binders, primary screen, artefact control for SMM control protein annotation, biochemical, small-molecule microarray, Alexa647 label, 635 nm (AID 1127).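 Also: z combines 667 nm emission intensity with signal-to-noise across three replicate slides.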 As to conditions: ConA-A647 binding fluorescence, higher = more signal.
Experiment [11] is described as follows: anti-His antibody binders, primary screen, artefact control for SMM control protein annotation, biochemical, small-molecule microarray, 635 nm fluorescence (AID 1128).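 Also: score merges feature fluorescence with signal-to-noise for each printed compound spot.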 The note with it: anti-His Alexa647 antibody binding, higher = more signal.
For experiment [12], the system named is Human papillomavirus type 1a E7 protein (residues 1-88). Put plainly: HPV1a E7 small-molecule binders, primary screen, biochemical, small-molecule microarray, residues 1-88, 635 nm (AID 1129). As to conditions: small-molecule microarray binding, fluorescence 635 nm; higher = more signal.
The target in experiment [13] is Focal adhesion kinase 1 (Homo sapiens) (UniProt Q05397). Put plainly: small-molecule microarray binders of FAK, primary screen, biochemical, 635/667 nm fluorescence, BSA, DTT (AID 1130).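 Also: composite of spot emission at 667 nm and signal to noise over triplicate slides.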 As to conditions: PTK2 binding, 635 nm fluorescence, higher = more signal.
Experiment [14] concerns Fibrinogen (Alexa647-labelled). Put plainly: fibrinogen binders on compound microarrays, profiling panel, artefact control for SMM control-protein annotation, biochemical, small-molecule microarray, 635/667 nm fluorescence (AID 1131).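 Also: z-score merges 667 nm fluorescence with per-spot signal-to-noise over triplicate slides.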 As to conditions: fibrinogen-A647 binding fluorescence, higher = more signal.
The target in experiment [15] is Follistatin (Homo sapiens) (UniProt P19883). Put plainly: follistatin binders on small-molecule microarrays, primary screen, biochemical, small-molecule microarray, 635/667 nm fluorescence (AID 1132). As to conditions: FST binding, 635 nm fluorescence, higher = more signal.
Experiment [16] concerns the target Fibroblast growth factor 2 (Homo sapiens) (UniProt P09038). As to the kind of experiment: FGF2 binders on small-molecule microarrays, primary screen, biochemical, small-molecule microarray, 635/667 nm fluorescence (AID 1133). As to conditions: small-molecule microarray binding, FGF2, fluorescence 635/667; higher = more signal.
A short description of experiment [17]: mitochondrial membrane potential change in A549 cells, profiling panel, cell-based, JC-1 fluorescence, basal, 24 h, 100 nL (AID 1138).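 Also: A549 lung adenocarcinoma cells under basal conditions with no added stimulus; test concentration not given here.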 The note with it: higher = more signal.
Experiment [18] has as its system Lefty1. As to the kind of experiment: Lefty1 binders on small-molecule microarrays, primary screen, biochemical, small-molecule microarray, 635/667 nm fluorescence (AID 1139). As to conditions: small-molecule microarray binding, fluorescence 635/667; higher = more signal.
Experiment [19] concerns wheat germ agglutinin (Triticum aestivum), Alexa647-labelled. Put plainly: wheat germ agglutinin binders on compound microarrays, profiling panel, artefact control for SMM control-protein annotation, biochemical, small-molecule microarray, 635/667 nm fluorescence (AID 1140).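 Also: score merges 667 nm feature emission with signal to noise over triplicate slides.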 The note with it: WGA-A647 binding, 635 nm fluorescence, higher = more signal.
In experiment [20] the target is Luciferin 4-monooxygenase (Photinus pyralis) (UniProt P08659). As to the kind of experiment: firefly luciferase enzyme inhibitors, primary screen, biochemical, luminescence, purified enzyme, 2006 set (AID 1141).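 Also: cell-free assay with purified firefly luciferase at 100 ng per well in PBS; test concentration not given here.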 The note with it: SteadyGlo luminescence, 30 min, higher = more signal, called active from +8 up or from −8 down.

Active and inactive are the calls of the source.

Sequence of Albumin (Bos taurus) (P02769 whole entry, looked up): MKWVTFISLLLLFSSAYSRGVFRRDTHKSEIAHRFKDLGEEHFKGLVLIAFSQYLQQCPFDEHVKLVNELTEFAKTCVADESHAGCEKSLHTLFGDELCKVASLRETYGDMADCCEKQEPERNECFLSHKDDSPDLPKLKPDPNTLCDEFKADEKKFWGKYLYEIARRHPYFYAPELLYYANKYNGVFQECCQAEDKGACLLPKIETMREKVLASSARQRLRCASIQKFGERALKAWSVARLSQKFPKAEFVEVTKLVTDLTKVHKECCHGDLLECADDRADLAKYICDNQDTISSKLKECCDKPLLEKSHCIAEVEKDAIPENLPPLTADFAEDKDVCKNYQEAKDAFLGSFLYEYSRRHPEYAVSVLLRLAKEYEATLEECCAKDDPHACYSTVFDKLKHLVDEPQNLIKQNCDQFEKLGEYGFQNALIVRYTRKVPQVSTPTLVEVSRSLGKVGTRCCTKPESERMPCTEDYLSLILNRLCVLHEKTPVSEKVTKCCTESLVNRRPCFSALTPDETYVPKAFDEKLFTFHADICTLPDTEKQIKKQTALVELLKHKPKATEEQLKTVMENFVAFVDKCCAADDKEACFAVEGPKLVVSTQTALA
Sequence of Focal adhesion kinase 1 (Homo sapiens) (Q05397 whole entry, looked up): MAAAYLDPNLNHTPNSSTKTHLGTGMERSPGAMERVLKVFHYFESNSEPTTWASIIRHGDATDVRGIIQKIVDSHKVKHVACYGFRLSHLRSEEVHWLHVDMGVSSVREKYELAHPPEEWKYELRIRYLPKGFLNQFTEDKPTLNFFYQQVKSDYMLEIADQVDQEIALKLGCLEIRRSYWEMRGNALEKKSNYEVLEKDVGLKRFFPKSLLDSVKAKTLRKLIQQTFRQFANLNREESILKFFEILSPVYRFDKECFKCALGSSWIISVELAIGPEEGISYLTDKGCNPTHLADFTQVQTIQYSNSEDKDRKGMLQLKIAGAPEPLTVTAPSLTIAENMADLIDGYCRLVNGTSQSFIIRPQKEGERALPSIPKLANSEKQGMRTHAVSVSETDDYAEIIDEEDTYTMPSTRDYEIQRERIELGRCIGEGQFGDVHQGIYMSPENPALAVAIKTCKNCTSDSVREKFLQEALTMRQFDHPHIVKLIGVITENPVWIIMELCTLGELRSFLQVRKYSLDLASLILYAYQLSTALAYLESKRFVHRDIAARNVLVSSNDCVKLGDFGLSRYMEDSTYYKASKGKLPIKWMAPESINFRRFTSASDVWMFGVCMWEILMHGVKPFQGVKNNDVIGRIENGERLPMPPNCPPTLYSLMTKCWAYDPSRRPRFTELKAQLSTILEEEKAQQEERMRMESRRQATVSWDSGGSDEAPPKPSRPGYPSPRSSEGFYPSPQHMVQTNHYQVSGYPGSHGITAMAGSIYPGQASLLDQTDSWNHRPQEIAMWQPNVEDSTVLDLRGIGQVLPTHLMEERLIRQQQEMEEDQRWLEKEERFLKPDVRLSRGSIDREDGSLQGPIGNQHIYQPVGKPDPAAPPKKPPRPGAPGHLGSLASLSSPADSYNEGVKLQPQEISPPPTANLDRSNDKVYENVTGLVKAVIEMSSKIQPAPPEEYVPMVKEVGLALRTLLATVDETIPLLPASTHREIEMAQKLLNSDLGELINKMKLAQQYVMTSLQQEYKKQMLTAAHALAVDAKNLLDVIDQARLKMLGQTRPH
Sequence of Follistatin (Homo sapiens) (P19883 whole entry, looked up): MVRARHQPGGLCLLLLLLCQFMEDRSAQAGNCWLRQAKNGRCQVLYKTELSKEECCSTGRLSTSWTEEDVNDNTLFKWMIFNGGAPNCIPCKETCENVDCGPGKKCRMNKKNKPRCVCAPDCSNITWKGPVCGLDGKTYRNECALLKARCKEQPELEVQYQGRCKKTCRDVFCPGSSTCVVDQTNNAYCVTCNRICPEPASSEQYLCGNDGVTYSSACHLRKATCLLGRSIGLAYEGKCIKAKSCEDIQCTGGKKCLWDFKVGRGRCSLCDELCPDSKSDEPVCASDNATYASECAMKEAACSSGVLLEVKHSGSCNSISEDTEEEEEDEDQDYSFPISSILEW
Sequence of Fibroblast growth factor 2 (Homo sapiens) (P09038 whole entry, looked up): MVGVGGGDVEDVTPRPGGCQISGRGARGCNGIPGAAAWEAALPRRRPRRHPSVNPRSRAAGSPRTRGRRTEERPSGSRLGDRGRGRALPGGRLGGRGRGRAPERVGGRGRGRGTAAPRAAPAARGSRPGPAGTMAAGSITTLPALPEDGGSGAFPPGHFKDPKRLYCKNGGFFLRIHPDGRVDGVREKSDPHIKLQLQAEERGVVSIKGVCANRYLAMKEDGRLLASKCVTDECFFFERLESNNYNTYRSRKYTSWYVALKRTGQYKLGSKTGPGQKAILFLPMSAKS
Sequence of Concanavalin-A (Canavalia ensiformis) (P02866 whole entry, looked up): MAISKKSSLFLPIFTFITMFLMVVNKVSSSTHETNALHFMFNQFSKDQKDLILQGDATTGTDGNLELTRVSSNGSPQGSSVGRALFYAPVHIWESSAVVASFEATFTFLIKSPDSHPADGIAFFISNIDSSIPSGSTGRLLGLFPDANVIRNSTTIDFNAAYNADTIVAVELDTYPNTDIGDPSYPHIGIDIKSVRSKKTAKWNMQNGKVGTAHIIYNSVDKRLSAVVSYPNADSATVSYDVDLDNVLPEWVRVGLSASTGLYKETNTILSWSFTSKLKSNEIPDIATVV
Sequence of Luciferin 4-monooxygenase (Photinus pyralis) (P08659 whole entry, looked up): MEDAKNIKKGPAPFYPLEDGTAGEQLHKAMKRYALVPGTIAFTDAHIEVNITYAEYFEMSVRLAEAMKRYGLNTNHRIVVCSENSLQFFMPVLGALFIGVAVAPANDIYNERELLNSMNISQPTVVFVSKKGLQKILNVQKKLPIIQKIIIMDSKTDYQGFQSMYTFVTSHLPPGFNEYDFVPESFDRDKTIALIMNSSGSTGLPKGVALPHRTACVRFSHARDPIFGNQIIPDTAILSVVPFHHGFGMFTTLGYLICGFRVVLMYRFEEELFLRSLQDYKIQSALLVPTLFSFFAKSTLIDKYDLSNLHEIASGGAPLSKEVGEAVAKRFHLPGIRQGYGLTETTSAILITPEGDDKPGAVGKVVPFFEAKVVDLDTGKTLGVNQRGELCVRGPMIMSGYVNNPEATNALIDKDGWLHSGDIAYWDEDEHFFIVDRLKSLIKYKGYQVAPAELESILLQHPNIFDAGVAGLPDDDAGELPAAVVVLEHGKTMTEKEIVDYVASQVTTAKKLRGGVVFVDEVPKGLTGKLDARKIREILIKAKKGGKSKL

On to `CC#CCO[Si](C#Cc1ccccc1)(C(C)C)C(C)C`, for which the composite z-score in experiment [1] was -1.33; in [3] it was -0.365; in [4], -0.156; in experiment [5] it was -0.624; in [6] it was -0.445; in [7], -0.353. For the same molecule, the composite z-score in experiment [8] was -1.18; in experiment [9] it was -0.913; in experiment [10] it was -1.46; in experiment [11], -1.71; in [12], -1.42; in experiment [13], -0.357. Besides, the composite z-score was -0.965 in experiment [14]; -0.711 in experiment [15]; 0.0353 in experiment [16]; -0.531 in experiment [18]; -0.874 in experiment [19]. In experiment [2], the composite Z-score is -0.197 (inactive). For the same molecule, the z-score in [17] is -1.01; in experiment [20], 0.741 (inactive).

For `[N-]=[N+]=NCc1ccccc1C[C@@]1(C(N)=O)N=C(c2ccc(OCCCO)cc2)O[C@@H]1c1ccccc1`, the composite z-score in experiment [1] was found to be 1.09; in [3] it was 0.0762; in [4], 0.0341; in experiment [5] it was 0.693; in experiment [6] it was 2.83; in [7], 0.368. Further, the composite z-score in experiment [8] was 1.3; in experiment [9] it was -1.38; in [10], 0.341; in experiment [11] it was 2.4; in [12] it was 1.03; in experiment [13], 0.572. Besides, the composite z-score in experiment [14] was 0.67; in [15], 0.367; in experiment [16], -0.457; in experiment [18] it was -0.642; in experiment [19], 1.3. Besides, in experiment [2], the composite Z-score was 0.294 (inactive). Moreover, the results for the z-score in [17] and in experiment [20] were 0.078 and -0.857 (inactive), respectively.

Turning to `Cc1ccc(N2C(=O)c3ccccc3[C@@H](C(=O)NCCCN(C)C)[C@@H]2c2ccc(CO)cc2)nc1`, the composite z-score in [1] is -0.0424; in [3], -0.416; in experiment [4], -0.244; in experiment [5] it was -0.0786; in [6], -0.515; in [7] it was -0.225. Also, the composite z-score was -0.292 in experiment [8]; -0.283 in experiment [9]; 0.375 in experiment [10]; 2.06 in experiment [11]; 0.232 in [12]; -0.736 in [13]. Also, the composite z-score in experiment [14] was 0.442; in experiment [15] it was 0.115; in experiment [16], -0.189; in [18] it was -0.978; in [19], -0.0618. In addition, in experiment [2], the composite Z-score was 0.403 (inactive). In addition, the z-score in [17] is -0.0107; in experiment [20] it was 0.775 (inactive).

As for `CO[C@H]1O[C@H](CO)[C@@H](OC(=O)CCc2ccccc2)[C@@H]2OC(=O)[C@@H](Cc3ccccc3)C/C=C/C[C@H](Cc3ccccc3)C(=O)O[C@@H]12`, the composite z-score was 0.0544 in experiment [1]; -0.0014 in experiment [3]; -0.0861 in experiment [4]; 0.116 in experiment [5]; 0.88 in [6]; 0.338 in [7]. Besides, the composite z-score in [8] came out at 1.13; in experiment [9], 0.0642; in experiment [10], 0.6; in [11], 0.623; in experiment [12] it was 1.03; in experiment [13], 0.178. For the same molecule, the composite z-score in experiment [14] was determined as 0.28; in experiment [15], 1.28; in experiment [16], 1.31; in experiment [18], 0.396; in [19], 0.0856. Further, the composite Z-score in experiment [2] was -0.0061 (inactive). Also, the z-score in experiment [17] was 2.11; in experiment [20], 0.769 (inactive).

Take `COc1cc2c(cc1O)C(C1CC1)N(Cc1cccc(OC(F)(F)F)c1)CC2` (stereo not given): the composite z-score in experiment [1] was 0.353; in [3], -0.0824; in experiment [4], -0.0846; in experiment [5] it was 0.814; in [6], 1.06; in experiment [7] it was 0.762. For the same molecule, the composite z-score in [8] is -0.316; in experiment [9], 0.13; in experiment [10], -0.744; in experiment [11], -0.144; in experiment [12], -0.922; in [13] it was -0.662. For the same molecule, the composite z-score in experiment [14] was -1.03; in experiment [15], 0.167; in experiment [16], 0.357; in experiment [18], -0.255; in experiment [19] it was -0.181. Moreover, the composite Z-score in experiment [2] is 0.926 (inactive). For the same molecule, the z-score in experiment [17] was -1.46; in experiment [20], 0.187 (inactive).
